Measured values published in the supplement of paper PMC10849652.
Targets with a hit are over-represented here; the source holds about 7,900 in all. About 0.6% of all pairs of compound and target were hits. A number with no mark means an inactive call.

Experiments:
Assay in all cases: log2 fold change, soluble protein after heating vs DMSO (PISA); higher = thermal stabilisation; K562 cells, 10 uM, 30 min; active = over 0.2 and 3.5 SD of the protein, either way, in both replicates (recomputed)
[1] = compound: CC[C@@H]1C(=O)N(C)c2cnc(Nc3ccc(C(=O)NC4CCN(C)CC4)cc3OC)nc2N1C1CCCC1
Procedure, shortened: (§1)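 K562 cells at 2×10^6 cells/mL were given 10 μM compound for 30 min. Aliquots then went through 3 min of heating across 48°C-58°C, were pooled, and were extracted in PBS with 0.5% NP-40 at 4°C, and the supernatant after 21,000xg for 90 min was quantified by TMTpro 16plex LC-MS/MS with channel sums equalised. Thermal stability relative to control samples, from duplicates, is given as log2 fold change.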

volasertib = compound: CC[C@@H]1C(=O)N(C)c2cnc(Nc3ccc(C(=O)N[C@H]4CC[C@H](N5CCN(CC6CC6)CC5)CC4)cc3OC)nc2N1C(C)C [volasertib]
Procedure, shortened: as §1

[2] = compound: CC[C@H](C)N1C=C(C2=C(C=C(C=C21)C3=CN=C(C=C3)N4CCNCC4)C(=O)NCC5=C(C=C(NC5=O)C)C)C
Procedure, shortened: as §1

epoxomicin = compound: CC[C@H](C)[C@@H](C(=O)N[C@@H]([C@@H](C)O)C(=O)N[C@@H](CC(C)C)C(=O)[C@]1(CO1)C)NC(=O)[C@H]([C@@H](C)CC)N(C)C(=O)C [epoxomicin]
Procedure, shortened: as §1

[3] = compound: CCn1c(C(=O)N(C2CC2)C2CC2)cc2c3c(ncn3C)c(Nc3cc(C)n(C)n3)nc21
Procedure, shortened: as §1

[4] = compound: CCn1cc(-c2ccnc3[nH]c(-c4cccc(CN(C)C)c4)cc23)c(-c2ccc(NC(=O)N(C)C)cc2)n1
Procedure, shortened: as §1

[5] = compound: CN(C)CC(=O)Nc1ccc2[nH]c(=O)c3ccccc3c2c1
Procedure, shortened: as §1

rosiglitazone = compound: CN(CCOC1=CC=C(C=C1)C[C@H]2C(=O)NC(=O)S2)C3=CC=CC=N3 (racemic) [rosiglitazone]
Procedure, shortened: as §1

[6] = compound: CN1C2=C(C3=C1C(=O)N(N=C3)CC4=CC(=CC=C4)N)SC(=C2)S(=O)C
Procedure, shortened: as §1

[7] = compound: CN1CCC(CNc2ccc3ncc(-c4cccc(OC(F)(F)F)c4)n3n2)CC1
Procedure, shortened: as §1

saracatinib = compound: CN1CCN(CCOc2cc(OC3CCOCC3)c3c(Nc4c(Cl)ccc5c4OCO5)ncnc3c2)CC1 [saracatinib]
Procedure, shortened: as §1

sotrastaurin = compound: CN1CCN(c2nc(C3=C(c4c[nH]c5ccccc45)C(=O)NC3=O)c3ccccc3n2)CC1 [sotrastaurin]
Procedure, shortened: as §1

alvocidib = compound: CN1CC[C@H](c2c(O)cc(O)c3c(=O)cc(-c4ccccc4Cl)oc23)[C@H](O)C1 [alvocidib]
Procedure, shortened: as §1

Tubastatin A = compound: CN1CCc2c(c3ccccc3n2Cc2ccc(C(=O)NO)cc2)C1 [Tubastatin A]
Procedure, shortened: as §1

[8] = compound: CNC(=O)C1=CC=CC=C1NC2=NC(=NC=C2Cl)NC3=C(C=C(C=C3)N4CCOCC4)OC
Procedure, shortened: as §1

defactinib = compound: CNC(=O)c1ccc(Nc2ncc(C(F)(F)F)c(NCc3nccnc3N(C)S(C)(=O)=O)n2)cc1 [defactinib]
Procedure, shortened: as §1

rucaparib = compound: CNCc1ccc(-c2[nH]c3cc(F)cc4c3c2CCNC4=O)cc1 [rucaparib]
Procedure, shortened: as §1

[9] = compound: CNc1nc(-c2ccc3c(N)n[nH]c3c2)cc(N2C[C@@H](C(=O)NC3CCCCC3)CC[C@H]2C)n1
Procedure, shortened: as §1

encorafenib = compound: COC(=O)N[C@@H](C)CNc1nccc(-c2cn(C(C)C)nc2-c2cc(Cl)cc(NS(C)(=O)=O)c2F)n1 [encorafenib]
Procedure, shortened: as §1

[10] = compound: COC(=O)[C@H](CCSC)NC(=O)C1=C(C=C(C=C1)NC[C@H](CS)N)C2=CC=CC=C2
Procedure, shortened: as §1

UniProt Q03013, sequence (Q03013 whole entry, looked up): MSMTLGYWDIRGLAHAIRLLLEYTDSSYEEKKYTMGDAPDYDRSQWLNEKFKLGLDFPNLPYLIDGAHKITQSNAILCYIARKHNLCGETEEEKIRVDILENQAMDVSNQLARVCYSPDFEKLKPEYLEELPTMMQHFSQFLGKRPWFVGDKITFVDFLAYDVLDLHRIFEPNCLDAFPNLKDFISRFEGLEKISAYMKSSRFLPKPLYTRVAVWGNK
UniProt P07910, sequence (P07910 whole entry, looked up): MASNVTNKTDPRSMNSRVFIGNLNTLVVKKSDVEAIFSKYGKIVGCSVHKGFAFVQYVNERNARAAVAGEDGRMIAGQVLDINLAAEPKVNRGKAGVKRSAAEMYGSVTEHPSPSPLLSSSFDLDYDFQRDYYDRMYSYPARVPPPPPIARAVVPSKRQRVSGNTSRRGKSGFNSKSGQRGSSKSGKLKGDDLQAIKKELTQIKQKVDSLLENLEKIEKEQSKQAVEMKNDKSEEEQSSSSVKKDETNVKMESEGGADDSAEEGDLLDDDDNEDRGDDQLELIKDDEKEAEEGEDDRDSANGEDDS
UniProt O00458, sequence (O00458 whole entry, looked up): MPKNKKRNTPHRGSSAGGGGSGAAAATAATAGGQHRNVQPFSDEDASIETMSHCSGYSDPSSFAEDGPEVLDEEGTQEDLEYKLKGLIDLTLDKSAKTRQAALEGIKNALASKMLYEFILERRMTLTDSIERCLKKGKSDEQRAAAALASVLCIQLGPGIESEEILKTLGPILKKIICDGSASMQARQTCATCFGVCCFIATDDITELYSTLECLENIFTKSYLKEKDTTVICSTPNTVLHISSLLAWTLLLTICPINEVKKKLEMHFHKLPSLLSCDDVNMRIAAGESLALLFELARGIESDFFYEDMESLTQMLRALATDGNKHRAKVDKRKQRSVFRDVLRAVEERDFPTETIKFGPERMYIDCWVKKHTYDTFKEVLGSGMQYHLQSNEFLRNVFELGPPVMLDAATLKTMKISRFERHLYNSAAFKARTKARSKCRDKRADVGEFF
UniProt Q9UKD1, sequence (Q9UKD1 whole entry, looked up): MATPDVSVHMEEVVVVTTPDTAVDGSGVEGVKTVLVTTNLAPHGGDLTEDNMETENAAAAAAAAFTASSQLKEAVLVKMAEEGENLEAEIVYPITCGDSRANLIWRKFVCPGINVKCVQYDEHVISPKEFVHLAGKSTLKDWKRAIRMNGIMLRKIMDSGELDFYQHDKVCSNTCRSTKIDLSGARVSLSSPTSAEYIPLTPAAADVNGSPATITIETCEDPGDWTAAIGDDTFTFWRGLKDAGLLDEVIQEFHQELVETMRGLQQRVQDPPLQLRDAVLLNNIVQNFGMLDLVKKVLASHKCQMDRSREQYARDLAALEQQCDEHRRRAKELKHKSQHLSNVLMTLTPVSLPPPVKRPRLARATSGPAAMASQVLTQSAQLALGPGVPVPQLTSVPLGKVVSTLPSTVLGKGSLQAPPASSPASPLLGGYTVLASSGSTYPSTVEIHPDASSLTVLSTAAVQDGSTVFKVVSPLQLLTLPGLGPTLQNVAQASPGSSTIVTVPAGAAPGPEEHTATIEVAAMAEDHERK
UniProt Q92917, sequence (Q92917 whole entry, looked up): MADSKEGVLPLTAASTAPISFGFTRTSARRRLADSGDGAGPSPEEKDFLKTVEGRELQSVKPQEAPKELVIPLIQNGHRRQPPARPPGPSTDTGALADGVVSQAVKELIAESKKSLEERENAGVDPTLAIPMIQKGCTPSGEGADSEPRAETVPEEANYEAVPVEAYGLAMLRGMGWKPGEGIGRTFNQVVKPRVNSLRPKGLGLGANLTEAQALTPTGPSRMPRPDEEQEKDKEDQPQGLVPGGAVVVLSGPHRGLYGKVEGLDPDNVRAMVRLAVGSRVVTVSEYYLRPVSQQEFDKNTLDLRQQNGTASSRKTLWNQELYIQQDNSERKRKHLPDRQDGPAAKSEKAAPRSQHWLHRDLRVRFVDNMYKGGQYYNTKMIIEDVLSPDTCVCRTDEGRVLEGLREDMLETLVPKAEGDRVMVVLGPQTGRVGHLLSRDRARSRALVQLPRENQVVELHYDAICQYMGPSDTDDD
UniProt P07686, sequence (P07686 whole entry, looked up): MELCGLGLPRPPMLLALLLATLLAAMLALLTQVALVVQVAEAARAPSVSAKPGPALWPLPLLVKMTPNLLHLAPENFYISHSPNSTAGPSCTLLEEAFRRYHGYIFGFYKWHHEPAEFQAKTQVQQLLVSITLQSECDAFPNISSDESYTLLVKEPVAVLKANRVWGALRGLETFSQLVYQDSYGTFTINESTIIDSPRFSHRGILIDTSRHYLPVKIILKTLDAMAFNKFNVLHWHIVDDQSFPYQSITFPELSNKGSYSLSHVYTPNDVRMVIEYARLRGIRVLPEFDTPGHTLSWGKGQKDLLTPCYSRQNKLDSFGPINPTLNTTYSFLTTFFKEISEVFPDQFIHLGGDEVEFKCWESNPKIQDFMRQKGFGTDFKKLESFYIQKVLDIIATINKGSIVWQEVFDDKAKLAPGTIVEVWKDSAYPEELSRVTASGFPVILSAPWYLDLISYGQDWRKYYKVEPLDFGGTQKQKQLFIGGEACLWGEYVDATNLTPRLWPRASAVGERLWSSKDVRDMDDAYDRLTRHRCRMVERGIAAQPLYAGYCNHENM
UniProt P49356, sequence (P49356 whole entry, looked up): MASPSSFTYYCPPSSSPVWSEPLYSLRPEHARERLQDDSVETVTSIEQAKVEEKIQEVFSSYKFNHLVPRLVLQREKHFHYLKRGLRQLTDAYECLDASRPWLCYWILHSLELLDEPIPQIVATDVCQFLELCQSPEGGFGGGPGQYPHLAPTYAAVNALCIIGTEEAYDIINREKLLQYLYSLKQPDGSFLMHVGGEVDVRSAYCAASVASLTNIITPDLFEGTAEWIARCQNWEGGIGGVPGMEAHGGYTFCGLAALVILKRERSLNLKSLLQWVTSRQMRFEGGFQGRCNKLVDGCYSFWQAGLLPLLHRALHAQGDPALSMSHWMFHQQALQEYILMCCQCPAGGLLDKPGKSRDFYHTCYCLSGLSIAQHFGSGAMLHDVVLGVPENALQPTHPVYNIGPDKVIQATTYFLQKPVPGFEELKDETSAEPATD
UniProt Q9BUJ2, sequence (Q9BUJ2 whole entry, looked up): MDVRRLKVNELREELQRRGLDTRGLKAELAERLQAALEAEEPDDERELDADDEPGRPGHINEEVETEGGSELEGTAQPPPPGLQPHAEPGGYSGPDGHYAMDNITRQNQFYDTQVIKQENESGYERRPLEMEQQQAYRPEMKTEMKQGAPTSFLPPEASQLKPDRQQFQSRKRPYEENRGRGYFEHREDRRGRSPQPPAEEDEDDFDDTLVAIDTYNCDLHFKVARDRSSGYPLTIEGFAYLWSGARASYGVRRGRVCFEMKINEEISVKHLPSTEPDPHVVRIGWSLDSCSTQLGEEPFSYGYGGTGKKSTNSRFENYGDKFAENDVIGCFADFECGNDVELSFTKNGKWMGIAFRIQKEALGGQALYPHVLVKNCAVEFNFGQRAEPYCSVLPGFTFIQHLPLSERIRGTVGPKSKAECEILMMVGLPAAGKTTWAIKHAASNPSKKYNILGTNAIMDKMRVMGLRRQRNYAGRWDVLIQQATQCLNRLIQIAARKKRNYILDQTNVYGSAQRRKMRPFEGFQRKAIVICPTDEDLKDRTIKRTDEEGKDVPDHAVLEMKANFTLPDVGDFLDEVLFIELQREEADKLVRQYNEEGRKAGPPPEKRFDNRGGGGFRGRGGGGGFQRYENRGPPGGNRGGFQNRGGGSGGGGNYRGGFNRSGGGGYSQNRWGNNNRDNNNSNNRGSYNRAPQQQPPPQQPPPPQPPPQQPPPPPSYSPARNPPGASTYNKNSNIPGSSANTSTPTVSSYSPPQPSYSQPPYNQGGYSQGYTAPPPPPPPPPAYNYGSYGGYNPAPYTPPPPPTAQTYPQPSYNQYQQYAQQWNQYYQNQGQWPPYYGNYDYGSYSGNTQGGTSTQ
UniProt P49840, sequence (P49840 whole entry, looked up): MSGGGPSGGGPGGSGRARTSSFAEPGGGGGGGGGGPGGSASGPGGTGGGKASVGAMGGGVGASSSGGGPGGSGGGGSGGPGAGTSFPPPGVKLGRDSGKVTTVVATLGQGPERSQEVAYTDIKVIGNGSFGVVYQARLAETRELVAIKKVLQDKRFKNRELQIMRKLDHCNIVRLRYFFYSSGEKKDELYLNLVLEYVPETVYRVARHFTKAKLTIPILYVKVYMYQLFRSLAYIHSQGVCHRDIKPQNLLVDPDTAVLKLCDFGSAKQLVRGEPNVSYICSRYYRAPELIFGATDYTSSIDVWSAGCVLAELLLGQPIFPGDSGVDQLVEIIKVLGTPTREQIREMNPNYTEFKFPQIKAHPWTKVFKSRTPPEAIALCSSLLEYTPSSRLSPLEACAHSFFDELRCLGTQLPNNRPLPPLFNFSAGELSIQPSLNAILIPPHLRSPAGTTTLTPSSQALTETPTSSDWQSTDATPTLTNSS
UniProt P15260, sequence (P15260 whole entry, looked up): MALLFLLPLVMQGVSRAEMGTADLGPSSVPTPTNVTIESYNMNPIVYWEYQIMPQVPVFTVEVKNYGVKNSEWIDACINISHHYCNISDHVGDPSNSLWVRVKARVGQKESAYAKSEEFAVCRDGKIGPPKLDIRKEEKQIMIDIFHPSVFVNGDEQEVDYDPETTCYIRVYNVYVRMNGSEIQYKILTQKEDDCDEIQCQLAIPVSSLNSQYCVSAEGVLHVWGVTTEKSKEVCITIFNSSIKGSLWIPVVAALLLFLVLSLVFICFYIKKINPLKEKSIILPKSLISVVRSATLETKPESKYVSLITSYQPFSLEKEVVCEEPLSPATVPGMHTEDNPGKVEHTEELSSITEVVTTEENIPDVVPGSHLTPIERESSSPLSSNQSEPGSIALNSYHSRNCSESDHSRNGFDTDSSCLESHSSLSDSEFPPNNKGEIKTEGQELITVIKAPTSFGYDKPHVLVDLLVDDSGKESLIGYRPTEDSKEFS
UniProt P52657, sequence (P52657 whole entry, looked up): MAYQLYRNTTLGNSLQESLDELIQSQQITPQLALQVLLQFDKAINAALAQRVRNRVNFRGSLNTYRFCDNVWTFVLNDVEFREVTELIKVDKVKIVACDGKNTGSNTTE

Target | log2 fold change [1] | log2 fold change (volasertib) | log2 fold change [2] | log2 fold change (epoxomicin) | log2 fold change [3] | log2 fold change [4] | log2 fold change [5] | log2 fold change (rosiglitazone) | log2 fold change [6] | log2 fold change [7] | log2 fold change (saracatinib) | log2 fold change (sotrastaurin) | log2 fold change (alvocidib) | log2 fold change (Tubastatin A) | log2 fold change [8] | log2 fold change (defactinib) | log2 fold change (rucaparib) | log2 fold change [9] | log2 fold change (encorafenib) | log2 fold change [10]
HEXB (UniProt P07686) | -0.426 (active) | -0.396 (active) | -0.013 | -0.006 | 0.031 | 0.019 | 0 | -0.008 | -0.047 | -0.563 (active) | 0 | 0.029 | -0.004 | -0.101 | 0.017 | -0.002 | -0.078 | -0.033 | 0.01 | -0.001
HNRNPK isoform 2 (UniProt P61978) | -0.143 | -0.271 (active) | 0.062 | 0.003 | -0.027 | -0.027 | 0 | 0.022 | -0.01 | -0.216 (active) | -0.057 | -0.037 | -0.155 | 0.064 | -0.017 | -0.228 (active) | -0.053 | 0.015 | 0.028 | 0.003
GYS1 (UniProt P13807) | 0.229 | 0.224 | 0.059 | -0.034 | 0.069 | 0.139 | 0.029 | -0.1 | 0.364 | 0.123 | -0.255 | -0.286 | 0.1 | 0.035 | 0.107 | 0.057 | 0.077 | 0.193 | 0.176 | -0.047
GMEB2 (UniProt Q9UKD1) | 0.05 | -0.282 (active) | 0.062 | 0.156 | -0.059 | -0.048 | 0.018 | 0.145 | -0.03 | -0.075 | 0.018 | -0.019 | -0.197 | 0.051 | -0.065 | -0.156 | 0.275 (active) | -0.023 | -0.007 | 0.008
FNTB (UniProt P49356) | 0.948 (active) | 0.707 (active) | 0.01 | 0.044 | -0.006 | -0.212 | 0.02 | 0.062 | -0.055 | -0.088 | 0.046 | 0.346 | -0.113 | 0.017 | -0.036 | 0.095 | 0.02 | -0.007 | -0.016 | 0.974 (active)
GDPD1 (UniProt Q8N9F7) | 0.069 | 0.049 | -0.019 | 0.017 | -0.015 | -0.188 | 0.004 | 0.083 | -0.132 | 0.092 | 0.505 (active) | 0.21 | -0.058 | 0.019 | -0.017 | -0.087 | -0.07 | 0.042 | -0.051 | -0.041
GPKOW (UniProt Q92917) | -0.056 | -0.217 | 0.101 | -0.021 | -0.063 | -0.049 | 0.039 | 0.045 | 0.022 | -0.248 | -0.03 | -0.031 | -0.188 | 0.033 | -0.107 | -0.178 | -0.036 | 0.069 | 0.034 | -0.032
GSK3A (UniProt P49840) | -0.067 | 0.002 | 0.002 | 0 | 0.025 | -0.101 | -0.008 | 0.017 | -0.066 | 0.033 | -0.007 | 0.337 (active) | 0.257 | -0.007 | -0.009 | 0.18 | 0.22 | -0.041 | 0.005 | -0.051
IFT80 isoform 3 (UniProt Q9P2H3) | 0.039 | -0.232 (active) | 0.072 | 0.053 | 0.008 | -0.09 | 0.095 | 0.028 | -0.084 | -0.157 | -0.016 | 0.029 | -0.091 | 0.094 | 0.01 | -0.023 | 0.029 | -0.007 | 0.056 | 0.014
HNRNPC isoform 2 (UniProt P07910) | 0.238 | 0.276 | 0.017 | -0.423 | -0.19 | 0.147 | -0.151 | -0.129 | 0.467 | -0.067 | -0.067 | -0.035 | 0.04 | 0.219 | 0.033 | 0.054 | 0.392 | 0.115 | 0.148 | 0.071
GSK3B isoform 2 (UniProt P49841) | 0.013 | -0.027 | -0.002 | 0.058 | -0.032 | -0.1 | -0.001 | 0.036 | -0.004 | 0.004 | 0.012 | 0.2 | 0.052 | -0.007 | 0.001 | -0.015 | 0.059 | -0.019 | -0.003 | 0.03
GTF2A2 (UniProt P52657) | 0.053 | 0.097 | -0.07 | 0.036 | 0.03 | 0.025 | -0.03 | 0.003 | -0.046 | -0.031 | 0.034 | 0.018 | -0.003 | 0.026 | -0.031 | -0.025 | -0.061 | -0.025 | -0.022 | 0.018
HNRNPUL1 (UniProt Q9BUJ2) | 0.051 | -0.069 | 0.014 | 0.019 | -0.029 | 0.004 | 0.013 | -0.001 | 0.099 | 0.031 | -0.016 | 0.039 | 0.082 | 0 | 0.008 | 0.018 | 0.075 | 0.034 | 0.063 | -0.011
IFNGR1 (UniProt P15260) | 0.065 | 0.15 | -0.382 | 0.021 | -0.108 | 0.1 | -0.087 | -0.02 | 0.032 | 0.127 | 0.05 | -0.038 | 0.253 | 0.11 | -0.215 | 0.051 | 0.056 | -0.009 | -0.026 | 0.088
GSTM4 (UniProt Q03013) | 0.202 | 0.095 | 0.039 | -0.009 | 0.036 | -0.063 | 0.025 | -0.24 | -0.054 | -0.182 | -0.106 | -0.066 | -0.065 | -0.044 | 0.003 | -0.086 | -0.385 (active) | 0.06 | -0.238 | 0.093
IFRD1 (UniProt O00458) | 0.107 | -0.015 | -0.14 | 0.053 | 0.019 | -0.016 | -0.143 | 0 | -0.097 | 0.297 | 0.026 | 0.242 | 0.064 | 0.089 | 0.042 | -0.003 | -0.46 (active) | -0.042 | 0.038 | 0.006
